According to PubChem BioAssay (Tox21):
Results filed as inconclusive are left out. Active and inactive are the calls of the source. Unless noted, the call rests on the fitted dose curve; in most records, active means well fitted curve in the direction sought with a large enough effect in the repeat runs; inconclusive means weak or mixed curves; inactive means no such curve, though single readings can be large; an effect the other way counts as inactive or inconclusive.

How the values were obtained:
[1] = qHTS assay to identify small molecule agonists of the vitamin D receptor (VDR) signaling pathway - cell viability counter screen (AID 743224); further: series mostly up to about 63 µM; on the % scale 0 is the no-effect control and ±100 the full control effect; nearly all actives have a fitted effect of over 50% in size
Summary of the method: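 Here cell health was gauged by luminescent ATP detection (CellTiter-Glo, 30 min RT) in VDR-bla cells that had been incubated with test compounds for 16 h at 37C and 5% CO2.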

[2] = qHTS assay to identify small molecule antagonists of the vitamin D receptor (VDR) signaling pathway - cell viability counter screen (AID 743225); further: on the % scale 0 is the no-effect control and ±100 the full control effect; nearly all actives have a fitted effect of over 50% in size
Summary of the method: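 Compounds were pinned onto VDR-bla HEK 293T cells together with 1-alpha,25-dihydroxyvitamin D3 at 3 nM final. After 16 h at 37C and 5% CO2 plus the reporter readout, cell viability was measured by CellTiter-Glo luminescence (30 min, room temperature).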

[3] = qHTS assay to identify small molecule agonists of the NFkB signaling pathway (AID 1159509; active means well fitted curve in the direction sought with a large enough effect in the signal ratio in the repeat runs, not every such curve was filed as active; the % refers to the signal ratio; further: series mostly up to about 61 µM; on the % scale 0 is the no-effect control and ±100 the full control effect)
Summary of the method: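 NFkB-bla ME-180 cells carry a beta-lactamase reporter under an NF-kB response element. They were plated overnight, then exposed to compounds for 5 h at 37 C. Read-out is LiveBLAzer FRET after 1.5 hr at room temperature (405 nm excitation; 460/530 nm emission).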

[4] = qHTS assay to identify small molecule agonists of the NFkB signaling pathway - cell viability counter screen (AID 1159515; calls by dose curve; further: series mostly up to about 61 µM; on the % scale 0 is the no-effect control and ±100 the full control effect; nearly all actives have a fitted effect of over 55% in size)
Summary of the method: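 5 hr compound treatment of NFkB-bla ME-180 cells (2,000/well, seeded overnight beforehand), followed by reporter substrate for 1.5 hr. CellTiter-Glo added afterward; luminescence after 30 min RT.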

[5] = qHTS assay to identify small molecule agonists of the endoplasmic reticulum stress response signaling pathway - cell viability counter screen (AID 1159517; calls by dose curve;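 further: HeLa cells carrying an ER stress response element beta-lactamase reporter; series mostly up to about 61 µM; on the % scale 0 is the no-effect control and ±100 the full control effect; nearly all actives have a fitted effect of over 50% in size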)
Summary of the method: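 ESRE-bla HeLa cells, 1,500 per well, seeded overnight then treated with compounds for 5 hr at 37 C. After the beta-lactamase read, viability in the same wells is measured by CellTiter-Glo luminescence after 30 min at room temperature.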

[6] = qHTS assay to identify small molecule antagonists of the retinoid-related orphan receptor gamma (ROR-gamma) signaling pathway - cell viability counter screen (AID 1159520); further: on the % scale 0 is the no-effect control and ±100 the full control effect; nearly all actives have a fitted effect of over 50% in size
Summary of the method: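 Tet-on ROR gamma CHO cells were given compounds for 2 hr, then doxycycline hyclate at 1 uM final, and incubated 16 hr at 37 C. Viability was measured as ATP content by CellTiter-Glo luminescence.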

[7] = target: Nuclear receptor ROR-gamma (Homo sapiens) (UniProt P51449); test: qHTS assay to identify small molecule antagonists of the retinoid-related orphan receptor gamma (ROR-gamma) signaling pathway (AID 1159521)
Summary of the method: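 Test compounds were applied to Tet-on RORγ CHO cells 2 h ahead of doxycycline hyclate (1 uM final). Luciferase reporter activity was quantified by luminescence after 16 h at 37 C and 5% CO2.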

[8] = qHTS assay to identify small molecule agonists of the AP-1 signaling pathway - cell viability counter screen (AID 1159525; calls by dose curve; further: nearly all actives have a fitted effect of over 55% in size)
Summary of the method: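 AP-1-bla ME-180 cells in Opti-MEM with 0.5% dialyzed FBS, compound exposure 5 h at 37 C in 15-point titration. Viability read in the same wells as ATP content by CellTiter-Glo luminescence, normalised to tetra-n-octylammonium bromide and DMSO controls.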

[9] = qHTS assay to identify small molecule agonists of the AP-1 signaling pathway (AID 1159526; calls by dose curve; further: on the % scale 0 is the no-effect control and ±100 the full control effect)
[10] = target: Retinoic acid receptor RXR-alpha (Homo sapiens) (UniProt P19793); test: qHTS assay to identify small molecule agonists of the RXR signaling pathway (AID 1159527; calls by dose curve; further: on the % scale 0 is the no-effect control and ±100 the full control effect; nearly all actives have a fitted effect of over 35% in size)
Chain of Retinoic acid receptor RXR-alpha (Homo sapiens) (P19793 whole entry, looked up): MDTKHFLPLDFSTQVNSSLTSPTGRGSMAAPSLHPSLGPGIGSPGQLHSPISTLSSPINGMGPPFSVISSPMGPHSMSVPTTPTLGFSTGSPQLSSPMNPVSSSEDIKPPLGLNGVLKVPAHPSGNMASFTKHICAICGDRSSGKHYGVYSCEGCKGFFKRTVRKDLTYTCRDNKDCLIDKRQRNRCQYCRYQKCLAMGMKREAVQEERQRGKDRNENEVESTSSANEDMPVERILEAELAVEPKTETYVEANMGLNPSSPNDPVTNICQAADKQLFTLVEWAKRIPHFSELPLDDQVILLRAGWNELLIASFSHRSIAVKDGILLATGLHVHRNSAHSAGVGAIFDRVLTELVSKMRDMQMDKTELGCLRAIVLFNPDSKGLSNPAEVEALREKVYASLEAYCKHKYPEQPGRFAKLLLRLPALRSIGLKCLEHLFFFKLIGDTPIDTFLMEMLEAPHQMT
Summary of the method: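 Using 9-cis retinoic acid as the reference agonist, chemicals were tested in HEK 293T cells […] for 16 hr; substrate loading lasted 2 hr at room temperature.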

[11] = qHTS assay to identify small molecule agonists of the RXR signaling pathway - cell viability counter screen (AID 1159529)
Summary of the method: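 Compounds dissolved in DMSO were pinned onto HEK 293T cells carrying a beta-lactamase reporter under RXR-alpha control and incubated 16 hr. Cytotoxicity was then quantified by CellTiter-Glo luminescence.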

[12] = qHTS assay to identify small molecule antagonists of the retinoid acid receptor (RAR) signaling pathway - cell viability counter screen (AID 1159551); further: on the % scale 0 is the no-effect control and ±100 the full control effect; nearly all actives have a fitted effect of over 35% in size
Summary of the method: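 Seed C3RL4 cells; next day add compound, then retinol to 1 uM final; incubate 6 h at 37 C; add CellTiter-Glo; read luminescence after 30 min at RT.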

[13] = qHTS assay to identify small molecule antagonists of the retinoic acid receptor (RAR) signaling pathway (AID 1159552)
Summary of the method: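 Test chemicals and DMSO controls were pin-transferred onto C3RL4 cells a day after seeding; retinol (1 uM final) followed at once. Luminescent reporter output was quantified after 6 hr of co-incubation and 30 min with detection reagent.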

[14] = qHTS assay to identify small molecule agonists of the retinoic acid receptor (RAR) signaling pathway (AID 1159553); further: on the % scale 0 is the no-effect control and ±100 the full control effect
Summary of the method: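 Activation of retinol signaling was monitored via a RARE luciferase reporter in C3RL4 cells. After 6 hr compound treatment at 37 C, detection reagent was added for 30 min at room temperature before luminescence reading.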

[15] = qHTS assay to identify small molecule antagonists of the estrogen related receptor (ERR) signaling pathway - cell viability counter screen (AID 1224818);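 further: series mostly up to about 46 µM; viability measured after 17.5 h of compound exposure; on the % scale 0 is the no-effect control and ±100 the full control effect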
Summary of the method: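 In the same ERR cell assay, compound-treated wells (17.5 h, 37 C) were multiplexed with a fluorogenic viability reagent, CellTiter-Fluor, read after 30 min to flag cytotoxic substances.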

[16] = qHTS assay to identify small molecule antagonists of the estrogen related receptor (ERR) signaling pathway (AID 1224819)
Summary of the method: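 qHTS in ERR cells, 2,000/well, 1536 format. Cpd (DMSO) added after 6 h settle, 18 h 37 C. One-Glo luminescence, 30 min RT.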

[17] = qHTS assay to identify small molecule agonists of the estrogen related receptor (ERR) signaling pathway (AID 1224820); further: on the % scale 0 is the no-effect control and ±100 the full control effect
Summary of the method: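 ERR reporter cell line (from NTP), 2,000 cells/well, incubated 6 h before compound addition, then 18 h at 37 C. Luminescence measured 30 min after One-Glo reagent at room temperature.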

[18] = tested on: estrogen-related receptor alpha (ERRalpha) with PGC-1alpha coactivator, human; test: qHTS assay to identify small molecule antagonists of the estrogen related receptor signaling pathway with the pleiotropic PPARgamma coactivator (PGC) (AID 1224821; calls by dose curve)
Summary of the method: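 PGC/ERR reporter cell line, plated 6 h before compound addition, then exposed 18 h at 37 °C. Luciferase activity read by luminescence 30 min after One-Glo addition; decrease indicates antagonism.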

[19] = qHTS assay to identify small molecule antagonists of the estrogen related receptor signaling pathway with the pleiotropic PPARgamma coactivator (PGC) cell viability counter screen (AID 1224822)
Summary of the method: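 Compounds in DMSO, with positive and negative controls, were applied to PGC/ERR cells (2,000/well) and left 17.5 h at 37 C before CellTiter-Fluor detection.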

[20] = qHTS assay to identify small molecule agonists of the endoplasmic reticulum stress response signaling pathway (AID 1159516; active means well fitted activation curve with a large enough effect in the signal ratio in the repeat runs, not every such curve was filed as active; the % refers to the signal ratio; further: on the % scale 0 is the no-effect control and ±100 the full control effect)
Summary of the method: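 Reporter HeLa cells (ESRE-beta-lactamase) underwent 5 hr compound incubation at 37 C and 5% CO2 in quantitative HTS format. Detection followed 2 hr of FRET substrate loading at room temperature.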

O=C(O)CN(CCOCCOCCN(CC(=O)O)CC(=O)O)CC(=O)O
inactive: activity change, negative = cytotoxicity [1] 7.18% [at 0.55 µM] | viability change, negative = cytotoxic [2] 0.79% [at 0.628 µM] | activation [3] -0.0067% [at 0.628 µM] | activity, negative = cytotoxic [4] 7.66% [at 0.628 µM] | activity change, negative = cytotoxicity [5] 11.3% [at 0.628 µM] | activity, negative = cytotoxicity [6] 0.0573% [at 0.349 µM] | activity change, negative = inhibition [7] 4.15% [at 0.35 µM] | viability change, negative = cytotoxic [8] -1.21% [at 0.29 µM] | activation [9] -6.2% [at 0.29 µM] | activation [10] 10% [at 0.29 µM] | activity change, negative = cytotoxicity [11] -0.722% [at 0.29 µM] | activity change, negative = cytotoxicity [12] 0.187% [at 0.349 µM] | activity, negative = inhibition [13] 12.3% [at 0.349 µM] | activation [14] 2.01% [at 0.756 µM] | outcome [15] | outcome [16] | outcome [17] | outcome [18] | outcome [19]

CN1C(=O)N(C)C(O)C1O (stereo not given)
inactive: Potency [1] | Potency [2] | outcome [3] | outcome [4] | outcome [20] | outcome [6] | Potency [7] | Potency [8] | outcome [9] | Potency [10] | Potency [11] | outcome [12] | Potency [13] | Potency [14]

Cc1ccc(Cl)cc1Cl
inactive: Potency [1] | Potency [2] | outcome [3] | outcome [4] | outcome [20] | outcome [6] | Potency [7] | Potency [8] | outcome [9] | Potency [10] | Potency [11] | outcome [12] | Potency [13] | Potency [14]

COC(C)(C)CCCC(C)CC=O (stereo not given)
inactive: Potency [1] | Potency [2] | outcome [3] | outcome [4] | outcome [20] | outcome [6] | Potency [7] | Potency [8] | outcome [9] | Potency [10] | Potency [11] | outcome [12] | Potency [13] | Potency [14]

C=CCCCCCCCCC=O
inactive: Potency [1] | Potency [2] | outcome [3] | outcome [4] | outcome [20] | outcome [6] | Potency [7] | Potency [8] | outcome [9] | Potency [10] | Potency [11] | outcome [12] | Potency [13] | Potency [14]

FC1(F)C(F)(F)C(F)(F)C2(F)C(F)(F)C(F)(F)C(F)(F)C(F)(F)C2(F)C1(F)F (stereo not given)
inactive: Potency [1] | Potency [2] | outcome [3] | outcome [4] | outcome [20] | outcome [6] | Potency [7] | Potency [8] | outcome [9] | Potency [10] | Potency [11] | outcome [12] | Potency [13] | Potency [14]

CC(C)CCCC(C)N (stereo not given)
inactive: Potency [2] | outcome [3] | outcome [4] | outcome [20] | outcome [6] | Potency [7] | Potency [8] | outcome [9] | Potency [10] | Potency [11] | outcome [12] | Potency [13] | Potency [14]

Brc1c(NC2=NCCN2)ccc2nccnc12
inactive: Potency [1] | Potency [2] | outcome [3] | outcome [4] | outcome [20] | Potency [7] | Potency [8] | outcome [9] | Potency [10] | Potency [11] | outcome [12] | Potency [13] | Potency [14] | outcome [15] | outcome [16] | outcome [17] | outcome [18] | outcome [19]
